Values joined by “and” are separate entries in the source; they are usually repeats but may differ in a detail not shown here. Equal values may be shown once. Records with an inconclusive call do not appear. Some structures have more than one record in an assay (separate samples or runs), and their calls can disagree. Active and inactive are the calls of the source. Unless noted, the call rests on the fitted dose curve; in most records, active means well fitted curve in the direction sought with a large enough effect in the repeat runs; inconclusive means weak or mixed curves; inactive means no such curve, though single readings can be large; an effect the other way counts as inactive or inconclusive.
Legend:
[1] = qHTS assay for small molecules that induce genotoxicity in human embryonic kidney cells expressing luciferase-tagged ATAD5 (AID 651632); further: nearly all actives have a fitted effect of over 15% in size
Outline: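 A rise in luciferase signal from ATAD5-tagged HEK293T cells marks genetic stress. Cells were exposed to compounds for 16 hr at 37C, 5% CO2, then luciferase was quantified after a 30 min room-temperature incubation with Amplite.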

[2] = qHTS assay for small molecule disruptors of the mitochondrial membrane potential (AID 720635); further: potency means the concentration at half of the fitted maximal effect
Outline: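 HepG2 cells (2,000/well) attached overnight at 37C, then took compound for 1 hr at 37C, 5% CO2. Mito-MPS dye was added for 30 min; fluorescence was read at 490/535 nm (monomers) and 540/590 nm (aggregates).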

[3] = qHTS assay for identifying genotoxic compounds that show differential cytotoxicity against isogenic chicken DT40 cell lines with known DNA damage response pathways - wild type cell line (AID 743012); further: potency means the concentration at half of the fitted maximal effect; nearly all actives have a fitted effect of over 60% in size
Outline: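 Viability by ATP luminescence (CellTiter-Glo, 30 min RT) after 40 h compound treatment at 37 C/5% CO2, using 300 parental DNA repair-proficient DT40 cells per well.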

[4] = qHTS assay for identifying genotoxic compounds that show differential cytotoxicity against isogenic chicken DT40 cell lines with known DNA damage response pathways - Rad54/Ku70 mutant cell line (AID 743015); further: potency means the concentration at half of the fitted maximal effect; nearly all actives have a fitted effect of over 60% in size
[5] = qHTS assay to identify small molecule antagonists of the androgen receptor (AR) signaling pathway - cell viability counter screen (AID 743033; further: nearly all actives have a fitted effect of over 45% in size; further: potency means the concentration at half of the fitted maximal effect)
[6] = qHTS assay to identify small molecule antagonists of the androgen receptor (AR) signaling pathway using the MDA cell line - cell viability counter screen (AID 743041; further: nearly all actives have a fitted effect of over 45% in size; further: potency means the concentration at half of the fitted maximal effect)
Outline: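 qHTS viability read-out; MDA-kb2 AR-luc; R1881-stimulated; 16 h exposure at 37C, 0% CO2; CellTiter-Fluor, 30 min; fluorescence intensity.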

[7] = qHTS assay to identify small molecule antagonists of the thyroid receptor (TR) signaling pathway - cell viability counter screen (AID 743064); further: nearly all actives have a fitted effect of over 50% in size; further: potency means the concentration at half of the fitted maximal effect
Outline: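 Compounds were tested on GH3.TRE-Luc cells in the presence of T3 at 1 nM final. Following 23.5 h at 37 °C, cell viability was quantified by CellTiter-Fluor.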

[8] = qHTS assay to identify small molecule antagonists of the thyroid receptor (TR) signaling pathway (AID 743065); further: nearly all actives have a fitted effect of over 55% in size; further: potency means the concentration at half of the fitted maximal effect
Outline: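 GH3.TRE-Luc rat pituitary cells carrying two TR response elements driving luciferase were plated for 4 h, given compound plus 1 nM T3 (final), and incubated 23.5 h at 37 C. ONE-Glo luminescence measured reporter inhibition; CellTiter-Fluor fluorescence tracked cytotoxicity.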

[9] = biological target: Estrogen receptor (Homo sapiens) (UniProt P03372); test: qHTS assay to identify small molecule agonists of the estrogen receptor alpha (ER-alpha) signaling pathway (AID 743075; calls by dose curve)
Estrogen receptor (Homo sapiens), sequence (P03372 whole entry, looked up): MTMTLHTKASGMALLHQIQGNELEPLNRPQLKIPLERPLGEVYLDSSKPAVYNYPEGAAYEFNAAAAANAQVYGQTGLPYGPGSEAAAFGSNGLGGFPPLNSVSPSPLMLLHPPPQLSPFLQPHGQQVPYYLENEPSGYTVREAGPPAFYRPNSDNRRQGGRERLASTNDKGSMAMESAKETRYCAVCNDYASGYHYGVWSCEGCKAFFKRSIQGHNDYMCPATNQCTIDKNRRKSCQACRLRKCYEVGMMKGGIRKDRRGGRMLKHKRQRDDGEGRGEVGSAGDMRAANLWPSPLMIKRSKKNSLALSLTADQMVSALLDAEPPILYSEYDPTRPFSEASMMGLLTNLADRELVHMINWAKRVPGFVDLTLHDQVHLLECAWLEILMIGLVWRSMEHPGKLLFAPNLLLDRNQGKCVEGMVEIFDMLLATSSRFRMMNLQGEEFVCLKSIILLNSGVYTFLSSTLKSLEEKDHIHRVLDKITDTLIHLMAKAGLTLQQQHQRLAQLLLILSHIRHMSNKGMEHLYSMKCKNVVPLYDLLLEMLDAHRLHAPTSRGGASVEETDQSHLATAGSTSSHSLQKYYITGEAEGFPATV

[10] = qHTS assay to identify small molecule antagonists of the estrogen receptor alpha (ER-alpha) signaling pathway using the BG1 cell line - cell viability counter screen (AID 743081);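 further: compound given together with 17beta-estradiol as the ER stimulus; series mostly up to about 70 µM; nearly all actives have a fitted effect of over 45% in size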
[11] = qHTS assay to identify aromatase inhibitors - cell viability counter screen (AID 743084);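 further: cells stimulated with testosterone during compound exposure; nearly all actives have a fitted effect of over 55% in size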; further: potency means the concentration at half of the fitted maximal effect
[12] = qHTS assay to identify small molecule agonists of the peroxisome proliferator-activated receptor delta (PPARd) signaling pathway - cell viability counter screen (AID 743211); further: nearly all actives have a fitted effect of over 55% in size; further: potency means the concentration at half of the fitted maximal effect
Outline: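 Luminescent ATP viability assay (CellTiter-Glo, 30 min RT) in UAS-bla HEK293H cells carrying the PPAR delta reporter construct, 3000 cells/well, after a 17 h compound treatment at 37 C.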

[13] = qHTS assay to identify small molecule antagonists of the farnesoid-X-receptor (FXR) signaling pathway - cell viability counter screen (AID 743221; active means well fitted cell-killing curve with a large enough effect in the repeat runs, not every such curve was filed as active; further: nearly all actives have a fitted effect of over 50% in size; further: potency means the concentration at half of the fitted maximal effect)
Outline: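 In GeneBLAzer FXR-UAS-bla HEK 293T cells stimulated with 50 uM chenodeoxycholic acid (final), compounds acted for 16 h at 37 C. Viability was assessed afterwards by CellTiter-Glo luminescence.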

[14] = biological target: Nuclear receptor ROR-gamma (Homo sapiens) (UniProt P51449); test: qHTS assay to identify small molecule antagonists of the retinoid-related orphan receptor gamma (ROR-gamma) signaling pathway (AID 1159521; further: nearly all actives have a fitted effect of over 50% in size; further: potency means the concentration at half of the fitted maximal effect)
Outline: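 CHO cells expressing RORγ under a TET-on promoter, luciferase under RORE control. Dox 1 uM final, 16 h; compounds added 2 h prior. Luminescence decrease measured.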

[15] = biological target: Estrogen receptor beta (Homo sapiens) (UniProt Q92731); test: qHTS assay to identify small molecule antagonists of the estrogen receptor beta (ER-beta) signaling pathway (AID 1259378; active means well fitted inhibition curve with a large enough effect in the signal ratio in the repeat runs, not every such curve was filed as active; the % refers to the signal ratio; further: potency means the concentration at half of the fitted maximal effect)
Estrogen receptor beta (Homo sapiens), sequence (Q92731 whole entry, looked up): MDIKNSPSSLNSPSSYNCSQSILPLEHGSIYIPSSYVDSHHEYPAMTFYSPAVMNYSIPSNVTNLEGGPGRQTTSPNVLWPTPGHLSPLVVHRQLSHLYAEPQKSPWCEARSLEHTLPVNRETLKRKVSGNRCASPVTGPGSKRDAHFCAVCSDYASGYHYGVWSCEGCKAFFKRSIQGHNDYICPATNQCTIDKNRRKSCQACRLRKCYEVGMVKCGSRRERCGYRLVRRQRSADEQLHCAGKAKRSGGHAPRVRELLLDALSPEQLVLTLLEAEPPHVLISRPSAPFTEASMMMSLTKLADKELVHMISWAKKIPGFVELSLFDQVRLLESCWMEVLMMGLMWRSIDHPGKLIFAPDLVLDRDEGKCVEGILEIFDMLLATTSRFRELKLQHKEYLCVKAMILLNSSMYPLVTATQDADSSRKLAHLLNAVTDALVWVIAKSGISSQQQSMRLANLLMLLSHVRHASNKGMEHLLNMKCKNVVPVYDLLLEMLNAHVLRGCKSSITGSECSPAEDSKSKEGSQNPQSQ
Outline: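 ER-beta-UAS-bla HEK293T (GripTite) cells in 2% charcoal-stripped FBS medium were preincubated 6 hr at 37C, dosed with compound, then stimulated with 1 nM E2 (final) for 16 hr; beta-lactamase reporter read by B/G FRET fluorescence after 2 hr substrate loading.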

[16] = biological target: Progesterone receptor (Homo sapiens) (UniProt P06401); test: qHTS assay to identify small molecule antagonists of the progesterone receptor (PR) signaling pathway (AID 1346795; active means well fitted inhibition curve with a large enough effect in the signal ratio in the repeat runs, not every such curve was filed as active; the % refers to the signal ratio; further: potency means the concentration at half of the fitted maximal effect)
Progesterone receptor (Homo sapiens), sequence (P06401 whole entry, looked up): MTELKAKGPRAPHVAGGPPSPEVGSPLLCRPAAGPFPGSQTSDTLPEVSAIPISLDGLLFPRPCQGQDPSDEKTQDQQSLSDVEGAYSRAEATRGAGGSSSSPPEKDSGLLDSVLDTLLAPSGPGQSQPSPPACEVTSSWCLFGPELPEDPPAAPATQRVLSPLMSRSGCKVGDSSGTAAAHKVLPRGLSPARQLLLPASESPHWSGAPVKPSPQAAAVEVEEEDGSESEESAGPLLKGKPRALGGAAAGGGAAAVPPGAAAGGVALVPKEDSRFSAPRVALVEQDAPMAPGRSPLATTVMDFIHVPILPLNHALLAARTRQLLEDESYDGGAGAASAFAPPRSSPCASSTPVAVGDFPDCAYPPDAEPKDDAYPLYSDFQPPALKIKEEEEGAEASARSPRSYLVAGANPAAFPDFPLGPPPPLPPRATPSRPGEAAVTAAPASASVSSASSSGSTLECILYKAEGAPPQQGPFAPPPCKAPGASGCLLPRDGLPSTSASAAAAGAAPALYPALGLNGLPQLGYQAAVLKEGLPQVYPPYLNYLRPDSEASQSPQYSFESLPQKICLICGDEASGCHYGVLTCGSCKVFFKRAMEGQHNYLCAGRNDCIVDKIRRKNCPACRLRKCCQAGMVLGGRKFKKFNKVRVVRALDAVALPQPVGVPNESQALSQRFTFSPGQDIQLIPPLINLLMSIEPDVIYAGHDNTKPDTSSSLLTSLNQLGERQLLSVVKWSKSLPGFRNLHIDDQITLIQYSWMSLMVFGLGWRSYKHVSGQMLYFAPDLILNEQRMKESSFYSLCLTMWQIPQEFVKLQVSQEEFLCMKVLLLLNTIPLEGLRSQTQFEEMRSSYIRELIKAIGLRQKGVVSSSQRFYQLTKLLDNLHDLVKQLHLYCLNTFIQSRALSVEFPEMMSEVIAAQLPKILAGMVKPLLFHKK
Outline: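 Screening used a GripTite HEK293T line with PR-responsive UAS-beta-lactamase. Cells were challenged with compound in the presence of 1 nM R5020 final for 16 hr at 37C; B/G FRET substrate, 2 hr room temperature, fluorescence.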

[17] = biological target: Androgen receptor (Homo sapiens) (UniProt P10275); test: qHTS assay to identify small molecule agonists of the androgen receptor (AR) signaling pathway in the presence of an antagonist (AID 1259381; calls by dose curve; further: nearly all actives have a fitted effect of over 15% in size; further: potency means the concentration at half of the fitted maximal effect)
Androgen receptor (Homo sapiens), sequence (P10275 whole entry, looked up): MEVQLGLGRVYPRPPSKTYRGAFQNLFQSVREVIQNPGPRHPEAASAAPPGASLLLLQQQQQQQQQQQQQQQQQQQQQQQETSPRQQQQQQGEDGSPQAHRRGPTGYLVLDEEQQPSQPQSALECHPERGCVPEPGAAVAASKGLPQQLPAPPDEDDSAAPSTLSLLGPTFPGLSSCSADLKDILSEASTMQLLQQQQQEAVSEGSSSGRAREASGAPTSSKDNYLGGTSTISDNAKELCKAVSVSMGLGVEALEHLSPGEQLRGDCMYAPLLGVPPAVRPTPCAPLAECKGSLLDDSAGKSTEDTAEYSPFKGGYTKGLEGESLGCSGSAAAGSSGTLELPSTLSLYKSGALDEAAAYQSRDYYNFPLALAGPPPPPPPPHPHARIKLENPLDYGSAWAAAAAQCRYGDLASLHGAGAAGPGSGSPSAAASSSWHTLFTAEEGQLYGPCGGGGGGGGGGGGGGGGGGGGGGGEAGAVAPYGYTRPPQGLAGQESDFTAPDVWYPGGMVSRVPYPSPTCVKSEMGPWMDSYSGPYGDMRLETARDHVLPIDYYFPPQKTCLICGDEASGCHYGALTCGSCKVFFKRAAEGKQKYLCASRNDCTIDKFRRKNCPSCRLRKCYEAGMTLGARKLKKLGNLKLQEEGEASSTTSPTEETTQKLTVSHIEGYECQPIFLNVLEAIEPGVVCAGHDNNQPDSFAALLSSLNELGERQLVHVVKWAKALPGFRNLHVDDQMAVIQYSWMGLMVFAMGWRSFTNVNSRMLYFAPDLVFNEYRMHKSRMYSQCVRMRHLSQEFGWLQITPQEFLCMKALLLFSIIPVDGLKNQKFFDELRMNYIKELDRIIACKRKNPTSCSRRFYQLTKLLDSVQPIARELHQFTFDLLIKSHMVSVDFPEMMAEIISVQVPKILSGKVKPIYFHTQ
Outline: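 Agonist-mode confirmation run against 3.0 uM final nilutamide: compounds titrated at 15 concentrations onto MDA-kb2 MMTV-luciferase reporter cells. Luminescence measured with ONE-Glo following 16 hr incubation, 37C, 0% CO2.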

[18] = biological target: Androgen receptor (Homo sapiens) (UniProt P10275); test: qHTS assay to identify small molecule antagonists of the androgen receptor (AR) signaling pathway using the MDA cell line in the presence of 0.5 nM R1881 (AID 1259243); further: nearly all actives have a fitted effect of over 50% in size; further: potency means the concentration at half of the fitted maximal effect
Outline: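 Luminescent reporter readout (ONE-Glo, 30 min, room temperature) after 16 hr co-treatment of MDA-kb2 cells with test compounds and 0.5 nM R1881 final, at 37C without CO2. The MMTV-driven luciferase responds to both AR and GR.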

[19] = qHTS assay for small molecule activators of the heat shock response signaling pathway (AID 743210; active means well fitted activation curve with a large enough effect in the signal ratio in the repeat runs, with a control signal flat, not every such curve was filed as active; the % refers to the signal ratio;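 further: HeLa cells with beta-lactamase reporter driven by heat shock elements; series mostly up to about 63 µM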)
Outline: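 Activation of heat shock element-controlled beta-lactamase expression is measured in HeLa cells by LiveBLAzer FRET fluorescence, with compound exposure lasting 5 h at 37 C and substrate loading 2.5 h at room temperature.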

[20] = qHTS assay to identify small molecule that activate the aryl hydrocarbon receptor (AhR) signaling pathway - cell viability counter screen (AID 743086); further: nearly all actives have a fitted effect of over 45% in size; further: potency means the concentration at half of the fitted maximal effect
Outline: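 HepG2-AhR-luc (HG2L7.5c1) cells, 4000/well, were preincubated 5 h at 37C, exposed to compound in qHTS format for 24 hr at 37C, then given CellTiter-Fluor for 30 min; viability was read as fluorescence in the reporter wells.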

Measured: Potency

CN1CSC(=S)N(C)C1
inactive: [1] | [2] | [9] | [10]
active: [3] 6.08 µM and 5.43 µM | [4] 6.08 µM and 4.84 µM | [5] 5.47 µM and 3.46 µM | [6] 24.3 µM | [7] 30.5 µM | [8] 3.05 µM and 3.85 µM | [11] 10.8 µM and 27.2 µM | [12] 3.87 µM | [13] 12.3 µM | [14] 964 nM and 2.16 µM | [15] 24.2 µM | [16] 19.2 µM and 8.61 µM

COc1cc(OC)c(OC)cc1C=O
active: [11] 59.3 µM
inactive: [1] | [6] | [9] | [10] | [13] | [14] | [15] | [17]

CCN(CC)C(=O)Cl
inactive: [14] | [18] | [15] | [17] | [16]

O=[N+]([O-])c1c(Cl)c(Cl)cc(Cl)c1Cl
inactive: [1] | [5] | [8] | [11] | [19] | [12] | [13] | [16]

O=C(c1ccccc1)C(Cl)Cl
inactive: [17]
active: [14] 27.3 µM | [18] 4.33 µM

Oc1c(I)cc(I)cc1I
inactive: [18] | [17]
active: [16] 30.6 µM

Cc1cc(C(C)(C)c2ccc(O)c(C)c2)ccc1O
inactive: [1] | [6] | [7] | [10] | [19] | [13] | [17]
active: [2] 6.53 µM | [18] 4.62 µM

CNC(=O)Oc1cc(C)c(SC)c(C)c1
active: [17] 12.2 µM | [16] 27.3 µM

CCOC(=O)C(O)(c1ccc(Cl)cc1)c1ccc(Cl)cc1
44.1 µM (active) and inactive: [13]
active: [2] 4.37 µM and 24.3 µM | [3] 6.18 µM and 19.3 µM | [4] 3.9 µM and 17.2 µM | [5] 7.84 µM | [6] 61.8 µM | [7] 6.18 µM | [8] 4.91 µM and 61.1 µM | [11] 6.18 µM | [12] 13.9 µM and 43.6 µM | [18] 13.8 µM and 21.7 µM | [15] 30.9 µM and 54.5 µM | [16] 13.8 µM and 13.7 µM
61.8 µM (active) and inactive: [20]
inactive: [1] | [9] | [10] | [19] | [17]

Nc1ccc([N+](=O)[O-])cc1
active: [2] 1.37 µM | [3] 13.7 µM | [4] 14.1 µM | [5] 54.9 µM | [6] 30.6 µM | [8] 61.1 µM | [20] 40.9 µM | [18] 8.63 µM | [17] 61.1 µM
inactive: [14]

O=S(=O)(C(Cl)(Cl)Cl)C(Cl)(Cl)Cl
active: [18] 17.2 µM
inactive: [17] | [16]

ClC(Cl)=C(c1ccc(Cl)cc1)c1ccccc1Cl
active: [18] 9.69 µM | [15] 6.86 µM
inactive: [17]

N#Cc1cc([N+](=O)[O-])ccc1N
inactive: [15]

CO/C=C(/C(=O)OC)c1ccccc1Oc1cc(Oc2ccccc2C#N)ncn1
inactive: [1] | [9] | [19] | [17]
active: [2] 2.31 µM | [4] 0.312 µM | [5] 18.5 µM | [6] 21.7 µM | [7] 33.6 µM | [8] 0.411 µM | [11] 58.1 µM | [20] 37.6 µM | [14] 0.581 µM | [18] 5.81 µM

O=C(Nc1ccccc1-c1ccc(Cl)cc1)c1cccnc1Cl
inactive: [9] | [10] | [11] | [20] | [14]
active: [3] 57.8 µM | [4] 66.7 µM | [8] 57.8 µM

Nc1ccc(Cl)cc1[N+](=O)[O-]
inactive: [19]
